Source: PubChem BioAssay (Broad Institute)
C diff growth: C. difficile growth inhibitors, primary screen, HTS; Clostridium difficile clinical isolate growth, OD600, 24 h; stronger effect = lower value; growth activity, negative = inhibition, % at 16 µg/mL (by protocol); 86,000 compounds, 0.25% hits; AID 1259249, 2017;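 active means mean growth activity at or below -80% and every replicate also at or below -80%; inconclusive means mean at or below -80% but some replicate above -80%; inactive means mean growth activity above -80%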;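 further: 0% = DMSO wells and -100% = levofloxacin 16 µg/mL wells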
T cruzi growth-1: T. cruzi intracellular proliferation inhibitors, primary screen, cell-based, beta-gal Tulahuen parasites, NIH3T3 host, luminescence; T. cruzi beta-gal in NIH3T3, GalScreen luminescence, 90 h; inhibition, % at 8.34 µM; AID 624255, 2012; 77,000 compounds, 5.9% hits;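 active means mean inhibition above about 93%, with at least 55% of replicates each passing it, limit read from the data, passing the limit was not always enough; inconclusive means only one of those two conditions holds; inactive means neither condition holds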
Pf Dd2 growth: P. falciparum Dd2 growth inhibitors, primary screen, SYBR Green fluorescence, single dose replicates | 72 h; stronger effect = lower value | 94,000 compounds, 2.3% hits | activity change, % at 10 µM | AID 1159554, 2015; in the data active means activity change below about -80%; inconclusive means no clear call, values can overlap the other calls
T cruzi growth-2: T. cruzi intracellular proliferation inhibitors, confirmation, cell-based, NIH3T3 host, beta-gal parasite, luminescence, cherry-pick | T. cruzi beta-gal in NIH3T3, GalScreen luminescence, 90 h | AID 651739, 2012 | shares compounds with T cruzi growth-1 | inhibition, % at 8.35 µM | 5,600 compounds, 72% hits;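 active means mean replicate inhibition above about 95% and at least 55% of replicates individually reaching it, limit read from the data; inconclusive means only one of the two criteria is met; inactive means neither criterion is met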
T cruzi growth-3: inhibitors of intracellular T. cruzi replication, confirmation, NIH3T3 host cells, beta-gal parasites, cherry-pick, set 2; shares compounds with T cruzi growth-1; T. cruzi beta-gal in NIH3T3, GalScreen luminescence, 90 h; inhibition, % at 2.09 µM; 5,600 compounds, 21% hits; AID 651740, 2012;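 active means mean inhibition above about 95%, with at least 55% of replicates also reaching it, limit read from the data; inconclusive means meets just one of the two conditions; inactive means meets neither condition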;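 further: plate controls were neutral control median for no effect and positive control median for full effect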
NIH3T3 tox: cytotoxicity in mouse NIH/3T3 fibroblasts, confirmation, cytotoxicity control for T. cruzi proliferation inhibitor project, cell-based, cherry-pick, single point; shares compounds with T cruzi growth-1; NIH/3T3 viability, CellTiter-Glo ATP luminescence, 90 h; cytotoxicity (signal decrease), % at 8.35 µM; 5,600 compounds, 14% hits;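 active means mean signal decrease across replicates above about 35% based on untreated-well scatter, with enough replicates individually passing, limit read from the data; inconclusive means no rule stated though some were filed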;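 further: 0% = median of neutral control wells and 100% = median of positive control wells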
NIH3T3 tox 2: NIH/3T3 fibroblast cytotoxicity, confirmation, cytotoxicity control, cell-based, cherry-pick, single point, set 2. shares compounds with T cruzi growth-1. NIH/3T3 viability, CellTiter-Glo ATP luminescence, 90 h. inhibition, % at 24.9 µM. 5,600 compounds, 56% hits;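 active means mean loss of cell viability signal at or above a set limit, and enough replicates individually reaching it; inconclusive means meets only the mean limit or only the replicate share; inactive means meets neither condition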;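 further: 0% = median of neutral control wells and 100% = median of positive control wells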
An asterisk follows results filed as active; ? = inconclusive; · = not tested or not shown. In the library only some 6.7% were active in any assay of this set; here they are far more common.

SMILES	C diff growth	T cruzi growth-1	Pf Dd2 growth	T cruzi growth-2	T cruzi growth-3	NIH3T3 tox	NIH3T3 tox 2
C[C@H]1CN([C@@H](C)CO)S(=O)(=O)c2ccc(-c3ccc(F)cc3)cc2O[C@H]1CN(C)C(=O)C1CC1	2.0	-63.2	-6.9	·	·	·	·
O=C(C1CCC1)N1CCCCN2[C@H](CO)[C@@H](c3ccc(C#CC4(O)CCCC4)cc3)[C@H]2C1	-5.7	-19.8	11.0	·	·	·	·
CCC(=O)N1CC[C@H]2[C@@H]1c1cc(-c3ccc(OC)cc3)ccc1N(C)[C@H]2CO	14.3	104.9*	14.0	108.2*	90.7	-15.3	-17.2
O=C(c1cccc(F)c1)N1CC[C@@H]2[C@H]1c1cc(-c3ccccc3F)ccc1N[C@@H]2CO	-5.5	90.1	29.8	·	·	·	·
O=C(Nc1cccc(F)c1)N1CCCCN2[C@H](CO)[C@H](c3ccc(-c4ccccc4F)cc3)[C@H]2C1	-29.5	101.3*	-27.8	104.3*	111.7*	117.1*	104.4*
C[C@H]1CCCCO[C@@H](CN(C)CC2CCCCC2)[C@@H](C)CN([C@@H](C)CO)C(=O)c2cc(NC(=O)Nc3ccc4c(c3)OCO4)ccc2O1	-5.7	98.5*	-81.2*	?	109.5*	41.1*	106.5*
COc1ccc(S(=O)(=O)Nc2ccc3c(c2)C(=O)N([C@@H](C)CO)C[C@H](C)[C@@H](CN(C)S(=O)(=O)c2c(C)noc2C)OCCCC[C@@H](C)O3)cc1	-5.5	92.7	-72.2	·	·	·	·
C[C@@H]1CN([C@@H](C)CO)S(=O)(=O)c2ccc(-c3ccncc3)cc2O[C@@H]1CN(C)Cc1ccccn1	-2.7	85.5	-4.8	·	·	·	·
C[C@@H]1CN([C@@H](C)CO)C(=O)Cc2cc(NC(=O)Cc3ccccc3)ccc2O[C@@H]1CN(C)S(=O)(=O)c1ccc(F)cc1	17.9	28.1	-31.8	·	·	·	·
Cc1noc(C)c1NC(=O)Nc1ccc2c(c1)C(=O)N([C@@H](C)CO)C[C@@H](C)[C@H](CN(C)Cc1ccncc1)OCCCC[C@H](C)O2	-3.0	31.5	10.0	·	·	·	·
C[C@@H]1CCCCO[C@H](CN(C)Cc2ccccc2)[C@H](C)CN([C@@H](C)CO)C(=O)c2cc(NC(=O)c3ccncc3)ccc2O1	-5.5	84.1	-14.1	·	·	·	·
C[C@@H]1CN([C@H](C)CO)S(=O)(=O)c2ccc(C#CCN(C)C)cc2O[C@H]1CN(C)S(=O)(=O)c1cccc(F)c1	1.9	·	-18.0	·	·	·	·
O=C(C[C@H]1C[C@H]2c3cc(NC(=O)c4ccc5c(c4)OCO5)ccc3O[C@H]2[C@@H](CO)O1)NCc1cccnc1	·	10.3	-0.1	·	·	·	·
N#C[C@H]1[C@@H](c2ccc(C#Cc3ccc(F)cc3)cc2)[C@H](CO)N1C(=O)C1CCC1	-28.5	93.0	-39.2	·	·	·	·
C[C@H](CO)N1C[C@H](C)[C@H](CN(C)S(C)(=O)=O)Oc2ncc(C#CC3CCCCC3)cc2C1=O	-5.9	85.6	0.3	·	·	·	·
C[C@H](CO)N1C[C@H](C)[C@@H](CN(C)S(=O)(=O)c2ccc(Cl)cc2)Oc2ccc(NC(=O)Cc3ccccc3)cc2CC1=O	-4.4	-139.2	-60.7	·	·	·	·
CCCNC(=O)N(C)C[C@@H]1Oc2ncc(/C=C/c3ccccc3)cc2C(=O)N([C@@H](C)CO)C[C@H]1C	9.7	103.4*	-25.6	98.5*	35.9	-3.8	3.6
O=C(NC1Cc2ccccc2C1)[C@@H]1[C@@H](CO)[C@@H]2Cn3c(ccc(C4=CCCCC4)c3=O)[C@@H]2N1CC1CC1	-1.1	·	-17.6	·	·	·	·
C/C=C/c1ccc([C@@H]2[C@@H](CO)N3CCCCN(S(=O)(=O)c4cccs4)C[C@H]23)cc1	53.1	74.6	-14.1	·	·	·	·
CC(C)NC(=O)N1CC[C@@H]2[C@@H](CO)N(C)c3ccc(-c4ccc(F)cc4)cc3[C@@H]21	5.4	99.8*	17.2	104.7*	101.4*	-21.5	49.0*
CC(C)CC#Cc1ccc2c(c1)O[C@H](CN(C)CC1CCOCC1)[C@@H](C)CN([C@@H](C)CO)S2(=O)=O	16.0	105.6	-70.2	·	·	·	·
CN1c2ccc(-c3ccc(C#N)cc3)cc2[C@@H]2[C@@H](CCN2C(=O)CC2CC2)[C@@H]1CO	6.1	?	6.1	100.1*	?	46.8*	79.8*
COc1ccccc1-c1ccc2c(c1)O[C@@H](CN(C)S(=O)(=O)c1ccc(F)cc1)[C@@H](C)CN([C@H](C)CO)S2(=O)=O	6.8	106.0*	-48.2	99.2*	90.4	?	64.2*
CC(C)NC(=O)N1CC[C@@H]2[C@H]1c1cc(-c3ccc(F)cc3)ccc1N(C)[C@@H]2CO	22.3	107.9*	-10.1	110.7*	84.7	-1.0	9.4
C[C@H]1CN([C@@H](C)CO)C(=O)c2cccc(NC(=O)CCCCCC(=O)Nc3ccccc3N)c2O[C@H]1CN(C)Cc1ccncc1	2.0	·	22.7	·	·	·	·
SMILES	C diff growth	T cruzi growth-1	Pf Dd2 growth	T cruzi growth-2	T cruzi growth-3	NIH3T3 tox	NIH3T3 tox 2
C[C@H]1CN([C@@H](C)CO)C(=O)c2cc(C#Cc3ccccc3F)cnc2O[C@@H]1CN(C)C(=O)Cc1cccnc1	-5.1	·	-49.2	·	·	·	·
C[C@@H]1CN([C@H](C)CO)C(=O)c2cc(NC(=O)Nc3cccc4ccccc34)ccc2O[C@@H](C)CCCCO[C@H]1CN(C)C(=O)Nc1ccc(C(F)(F)F)cc1	-9.2	88.7	-59.0	·	·	·	·
COc1ccc(S(=O)(=O)N(C)C[C@@H]2OCCCC[C@H](C)Oc3ccc(NC(=O)Nc4ccc(F)cc4)cc3C(=O)N([C@@H](C)CO)C[C@@H]2C)cc1	1.7	115.7*	-78.6	108.2*	92.7	-17.5	-10.8
O=C(c1cccc(F)c1)N1CCCCN2[C@H](C1)[C@@H](c1ccc(/C=C/c3ccccc3)cc1)[C@@H]2CO	-5.6	111.1*	-50.5	92.5	83.2	53.7*	39.1*
CO[C@H](CN(C)Cc1nccs1)[C@H](C)CN([C@@H](C)CO)S(=O)(=O)c1ccc(F)cc1	·	24.0	19.9	·	·	·	·
C[C@H](CO)N1C[C@H](C)[C@H](CN(C)C(=O)Nc2cccc3ccccc23)OCCCC[C@H](C)Oc2ccc(NC(=O)c3ccccc3)cc2C1=O	-4.0	71.3	-46.0	·	·	·	·
OC[C@@H]1[C@@H](c2ccc(C#Cc3ccccc3F)cc2)[C@@H]2CN(CC3CCOCC3)CCCCN12	-12.4	72.2	-7.1	·	·	·	·
O=C(C[C@@H]1CC[C@H](NC(=O)C2CCOCC2)[C@H](CO)O1)NCc1ccncc1	-0.2	·	34.7	·	·	·	·
CS(=O)(=O)Nc1ccc2c(c1)[C@@H]1C[C@@H](CC(=O)N3CCc4ccccc4C3)O[C@@H](CO)[C@@H]1O2	-5.6	·	-3.0	·	·	·	·
Cc1ccc(S(=O)(=O)N(C)C[C@@H]2Oc3ccc(NC(=O)c4ccncc4)cc3CC(=O)N([C@@H](C)CO)C[C@@H]2C)cc1	7.0	46.4	4.9	·	·	·	·
COc1ccc(NC(=O)Nc2ccc3c(c2)C(=O)N([C@@H](C)CO)C[C@H](C)[C@@H](CN(C)S(=O)(=O)c2c(C)noc2C)OCCCC[C@H](C)O3)cc1	-5.1	107.2*	-82.6*	101.7*	-7.6	-12.3	-7.2
COc1ccccc1CN1CC[C@H]2[C@H](CO)Nc3ccc(-c4ccc(C(=O)N(C)C)cc4)cc3[C@H]21	-14.2	81.7	-56.4	·	·	·	·
